Data taken from PubChem BioAssay AID1159580 (chemical genetic matrix, 2015).
Values joined by “and” are separate entries in the source; they are usually repeats but may differ in a detail not shown here. Equal values may be shown once. Among all 5,500 compounds or so, about 2,000 (36%) were called active. About 18% were inconclusive and are not listed. Cut-off read from the data, not from the text of the source: active = normalized growth mostly below about 0.91 (no sharp cut-off); inconclusive = no clear call, values can overlap the other calls; inactive = mostly above about 0.92. The list shows a part of the results.

Assay: chemical genetic growth profiling, strain panel (AID 1159580);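 note: tested at 20 µM; growth read once vehicle control cultures reached saturation at 30 °C; 1 = growth at the plate median or of vehicle wells; lower values mean less growth of the strain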
Settings: S. cerevisiae deletion strains, growth OD

Measured: normalized growth

Cc1cccc(CN2CCN(C(c3ccccc3)c3ccc(Cl)cc3)CC2)c1 (stereo not drawn)
inactive: locus YBR229C, strain ROT2, stronger effect = lower value 0.979 | locus YCL029C, strain bik1, stronger effect = lower value 0.961 | locus YCR088W, strain abp1, stronger effect = lower value 0.951 | locus YDL005C, strain med2, stronger effect = lower value 0.999 | locus YDL185W, strain tfp1, stronger effect = lower value 0.99 | locus YDR001C, strain nth1, stronger effect = lower value 0.978 | locus YDR101C, strain arx1, stronger effect = lower value 0.935 | locus YDR137W, strain rgp1, stronger effect = lower value 1.05 | locus YDR159W, strain sac3, stronger effect = lower value 0.925 | locus YDR334W, strain swr1, stronger effect = lower value 0.903 | locus YDR335W, strain msn5, stronger effect = lower value 0.976 | locus YDR392W, strain spt3, stronger effect = lower value 0.875 | locus YEL061C, strain CIN8 (second series), stronger effect = lower value 0.978 | locus YEL061C, strain CIN8, stronger effect = lower value 0.968 | locus YER110C, stronger effect = lower value 0.99 | locus YER111C, strain swi4, stronger effect = lower value 0.96 | locus YER167W, strain BCK2, stronger effect = lower value 0.971 | locus YGL078C, strain dbp3, stronger effect = lower value 0.987 | locus YGL167C, strain pmr1, stronger effect = lower value 0.983 | locus YGL173C, strain kem1, stronger effect = lower value 0.94 | locus YGL227W, strain vid30, stronger effect = lower value 0.963 | locus YGL240W, strain doc1, stronger effect = lower value 0.951 | locus YHR079C, strain IRE1 (second series), stronger effect = lower value 0.942 | locus YHR079C, strain IRE1, stronger effect = lower value 0.934 | locus YHR094C, strain hxt1, stronger effect = lower value 0.986 | locus YIL073C, strain SPO22, stronger effect = lower value 0.951 | locus YIL125W, strain kgd1, stronger effect = lower value 0.993 | locus YIR030C, strain dcg1, stronger effect = lower value 0.979 | locus YJL115W, strain asf1, stronger effect = lower value 0.927 | locus YJL134W, strain LCB3, stronger effect = lower value 0.989 | locus YJL154C, strain vps35, stronger effect = lower value 0.995 | locus YJL168C, strain set2, stronger effect = lower value 0.987 | locus YJR043C, strain POL32, stronger effect = lower value 0.903 | locus YJR066W, strain TOR1, stronger effect = lower value 0.926
0.203 (active) and 0.96 (inactive): locus YJL095W, strain BCK1, stronger effect = lower value
active: locus YAL021C, strain ccr4, stronger effect = lower value 0.543 | locus YAL026C, strain drs2, stronger effect = lower value 0.59 | locus YAL030W, strain snc1, stronger effect = lower value 0.861 | locus YBL061C, strain skt5, stronger effect = lower value 0.771 | locus YBR009C, strain hhf1, stronger effect = lower value 0.58 | locus YBR021W, strain FUR4, stronger effect = lower value 0.645 | locus YBR023C, strain chs3, stronger effect = lower value 0.701 | locus YBR171W, strain sec66, stronger effect = lower value 0.879 | locus YBR231C, strain swc5, stronger effect = lower value 0.636 | locus YBR279W, strain paf1, stronger effect = lower value 0.777 | locus YCL011C, strain gbp2, stronger effect = lower value 0.633 | locus YCL016C, strain dcc1, stronger effect = lower value 0.723 | locus YCL061C, strain MRC1, stronger effect = lower value 0.902 | locus YCL069W, strain vba3, stronger effect = lower value 0.848 | locus YDL035C, strain GPR1, stronger effect = lower value 0.815 | locus YDL040C, strain nat1, stronger effect = lower value 0.922 | locus YDL074C, strain BRE1, stronger effect = lower value 0.498 | locus YDL101C, strain DUN1, stronger effect = lower value 0.887 | locus YDL134C, strain PPH21, stronger effect = lower value 0.806 | locus YDL192W, strain arf1, stronger effect = lower value 0.772 | locus YDR069C, strain doa4, stronger effect = lower value 0.787 | locus YDR162C, strain NBP2, stronger effect = lower value 0.737 | locus YDR195W, strain ref2 1.52 [resistant] | locus YDR297W, strain sur2, stronger effect = lower value 0.885 | locus YDR318W, strain mcm21, stronger effect = lower value 0.828 | locus YDR388W, stronger effect = lower value 0.648 | locus YDR502C, strain sam2, stronger effect = lower value 0.85 | locus YEL003W, strain gim4, stronger effect = lower value 0.793 | locus YEL037C, strain rad23, stronger effect = lower value 0.856 | locus YER015W, strain faa2, stronger effect = lower value 0.561 | locus YER016W, strain bim1, stronger effect = lower value 0.906 | locus YER155C, strain BEM2 (second series), stronger effect = lower value 0.759 | locus YER155C, strain BEM2, stronger effect = lower value 0.862 | locus YFR010W, strain ubp6, stronger effect = lower value 0.699 | locus YGL086W, strain mad1, stronger effect = lower value 0.832 | locus YGL248W, strain PDE1, stronger effect = lower value 0.769 | locus YGL253W, strain hxk2, stronger effect = lower value 0.77 | locus YGR135W, strain pre9, stronger effect = lower value 0.758 | locus YGR252W, strain gcn5, stronger effect = lower value 0.471 | locus YHR013C, strain ard1, stronger effect = lower value 0.54 | locus YHR027C, strain rpn1, stronger effect = lower value 0.68 | locus YHR129C, strain ARP1, stronger effect = lower value 0.842 | locus YHR142W, strain chs7, stronger effect = lower value 0.734 | locus YHR200W, strain rpn10, stronger effect = lower value 0.904 | locus YIL066C, strain RNR3, stronger effect = lower value 0.821 | locus YJL092W, strain hpr5, stronger effect = lower value 0.817 | locus YJL095W, strain BCK1 (second series), stronger effect = lower value 0.332 | locus YJL129C, strain trk1, stronger effect = lower value 0.61 | locus YJL164C, strain tpk1, stronger effect = lower value 0.622 | locus YJL166W, strain qcr8, stronger effect = lower value 0.735 | locus YJL187C, strain SWE1 (second series), stronger effect = lower value 0.731 | locus YJL187C, strain SWE1, stronger effect = lower value 0.878
0.393 (active) and 0.952 (inactive): locus YHR030C, strain SLT2, stronger effect = lower value
